# Fam108B inh: counter-screen for RBBP9 inhibitors: inhibitors of mouse Fam108B; AID 1947; recombinant Fam108B, FP-Rh probe fluorescence polarization; inhibition, % at 9.51 µM; hit rate 0.33% among 300,000;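 active = inhibition above the screen mean inhibition plus 3 SD, computed separately per campaign, cut at about 18% in these data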;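 also: inhibitors lower polarization as less probe binds the enzyme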
# PAFAH1B2 FP inh: inhibitors of human PAFAH1B2 | P68402 | recombinant PAFAH1B2, FP-rhodamine activity probe, fluorescence polarization | inhibition, % at 3.39 µM | hit rate 1.2% among 340,000 | AID 492953;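 active = inhibition above the mean of all tested compounds plus 3 SD, cut at about 24% in these data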;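 also: 0% = enzyme with DMSO and 100% = wells lacking PAFAH1B2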
# Target sequence (P68402 whole entry, looked up): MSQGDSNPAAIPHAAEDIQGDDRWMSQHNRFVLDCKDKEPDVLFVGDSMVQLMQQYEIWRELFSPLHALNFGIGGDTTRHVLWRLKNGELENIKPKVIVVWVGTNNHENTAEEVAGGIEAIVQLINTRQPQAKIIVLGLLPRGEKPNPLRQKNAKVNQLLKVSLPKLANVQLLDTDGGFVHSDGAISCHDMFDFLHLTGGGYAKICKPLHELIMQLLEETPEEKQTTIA
# pPAFAH FP inh: inhibitors of human plasma PAF acetylhydrolase (pPAFAH) | Q13093 | recombinant pPAFAH, FP-rhodamine probe fluorescence polarization | inhibition, % at 3.39 µM | hit rate 1.5% among 330,000 | AID 463082;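 active = inhibition above the mean inhibition across the screen plus 3 SD, cut at about 25% in these data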;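 also: inhibitors block binding of the rhodamine activity-based probe so polarization drops; 0% = enzyme with DMSO and 100% = wells lacking pPAFAH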
# PAFAH1B3 inh: PAFAH1B3 (human) inhibition | Q15102 | recombinant PAFAH1B3, FP-rhodamine probe, fluorescence polarization | inhibition, % at 3.39 µM | hit rate 0.28% among 340,000 | AID 492972;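 active = inhibition above the screen-wide average of all tested compounds plus 3 SD, cut at about 25% in these data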;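 also: 0% = enzyme with DMSO only and 100% = wells lacking PAFAH1B3 protein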
# Target sequence (Q15102 whole entry, looked up): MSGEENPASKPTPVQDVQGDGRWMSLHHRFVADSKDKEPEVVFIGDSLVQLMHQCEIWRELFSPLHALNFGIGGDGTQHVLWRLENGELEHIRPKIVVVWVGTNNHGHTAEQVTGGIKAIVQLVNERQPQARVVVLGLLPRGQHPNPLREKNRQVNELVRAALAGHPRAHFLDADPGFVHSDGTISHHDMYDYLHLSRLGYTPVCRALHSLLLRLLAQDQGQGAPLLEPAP
# PAFAH2 FP inh: PAFAH2 (human) inhibition; hit rate 0.99% among 340,000; inhibition, % at 3.39 µM; AID 492956; recombinant PAFAH2, FP-rhodamine activity probe, fluorescence polarization; Q99487;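 active = inhibition above the mean over all tested compounds plus 3 SD, cut at about 30% in these data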;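 also: inhibitors block probe labeling of enzyme so polarization drops; 0% = enzyme with DMSO and 100% = wells lacking PAFAH2 protein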
# PME-1 primary: PME-1 (human) inhibition; Q9Y570; recombinant PME-1, FP-Rh probe fluorescence polarization; inhibition, % at 5.9 µM; hit rate 0.53% among 320,000; AID 2130;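 active = inhibition above the campaign mean of all compounds plus 3 SD, cut at about 26% in these data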;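 also: competitive labeling of PME-1 active site by serine hydrolase directed probe; 0% = PME-1 with DMSO and 100% = wells lacking PME-1 enzyme; inhibitors block probe labeling so polarization falls and inhibition rises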
# An asterisk follows results filed as active; x = not tested or not shown. Only some compounds are listed: those with a hit (about 2.9% of all), similar ones and a draw of the others.
SMILES,Fam108B inh,PAFAH1B2 FP inh,pPAFAH FP inh,PAFAH1B3 inh,PAFAH2 FP inh,PME-1 primary
CC(C)C(=O)N1CCC(n2nccc2NC(=O)CCc2ccccc2)CC1,0,-1,0,1,3,-1
Cc1cc2c(cc1S(=O)(=O)NCCc1ccccc1)NC(=O)CO2,-2,29*,6,8,7,9
O=C1/C(=C/c2ccc(F)cc2)SC(=S)N1Nc1ncc(C(F)(F)F)cc1Cl,-1,-4,9,-6,2,3
NS(=O)(=O)c1ccc(CNC(=O)c2ccccn2)cc1,-2,1,-12,5,-2,-6
CC1=C(C(=O)OCCc2ccccc2)C(c2ccsc2)NC(=O)N1C (stereo not drawn),2,68*,28*,-7,2,2
CCC(C)N1C(=O)/C(=C/c2c(NCCCOC(C)C)nc3c(C)cccn3c2=O)SC1=S (stereo not drawn),4,34*,0,38*,52*,-20
CC(=O)c1sc(NC(=O)CN2C(=O)CCC2=O)nc1C,3,4,2,3,3,-12
CC(=O)c1ccc(NS(=O)(=O)c2ccc(C)cc2)cc1,-2,13,-1,3,-8,-4
O=C(CCC(=O)Nc1ccccc1Cl)NNC(=O)COc1ccc([N+](=O)[O-])cc1,x,1,3,0,-3,-6
Cc1ccc(NS(=O)(=O)c2ccccc2)c2c1CC(C)(C)O2,-4,2,29*,-3,1,14
O=c1ccnc(NCCc2ccccc2)[nH]1,-6,-2,4,8,5,4
CN(C)c1ccc(N/C=C/C(=O)c2ccc(F)cc2)cc1,-3,2,31*,1,7,7
CN(C(=O)CN1C(=O)S/C(=C\c2ccc(F)cc2)C1=O)C1CCS(=O)(=O)C1 (stereo not drawn),-3,-1,5,6,4,-6
O=C(CSc1ccccc1)N/N=C/c1ccccc1O,1,27*,4,4,14,-2
CCOc1cccc(NC(=O)CSc2sc3c(O)cc(=O)[nH]c3c2C#N)c1,-6,1,16,9,-1,-28
Nc1[nH]nc2ncc3cc4ccccc4nc3c12,4,1,30*,1,1,7
COCCNC(=S)Nc1cc2oc3ccccc3c2cc1OC,x,1,x,12,10,x
Cn1c(=O)oc2cc(S(=O)(=O)N3CCC(N4CCCCC4)CC3)ccc21,-1,3,3,10,-4,2
COc1ccc(NC(=O)C2CC(=O)N(c3cc(C)ccc3C)C2)cc1 (stereo not drawn),-3,5,0,3,2,-7
O=C(CN1CCCCC1)NCC1(c2ccccc2)CCCC1,1,29*,4,2,-2,-3
COc1cccc(/C=N/n2c(-c3ccco3)nc3ccccc3c2=O)c1,5,-1,-5,-2,-3,-2
NS(=O)(=O)c1ccc(NC(=O)CSc2nc3ccccc3n2-c2ccccc2)cc1,-10,-3,32*,-15,-15,-14
NC(=O)C1CCN(C(=O)CSc2ncccn2)CC1,-2,3,3,2,0,3
O=C(NCCS(=O)(=O)N1CCN(c2ccccc2F)CC1)C1CC(=O)N(c2ccccc2)C1 (stereo not drawn),0,5,-2,2,4,1
CC(OC(=O)C1=COCCO1)C(=O)Nc1cc(S(=O)(=O)N2CCCCC2)ccc1Cl (stereo not drawn),-1,6,4,5,3,-5
SMILES,Fam108B inh,PAFAH1B2 FP inh,pPAFAH FP inh,PAFAH1B3 inh,PAFAH2 FP inh,PME-1 primary
COc1ccccc1NC(=O)COC(=O)C1CC1,0,3,5,5,18,2
COc1cc(CNCCO)cc(Cl)c1OCc1ccc(Cl)cc1Cl,-5,8,28*,13,7,5
Cc1oc(C)c2c(=O)ccc3c(c12)OC(N)=C(C#N)C3c1ccccc1Cl (stereo not drawn),1,-10,25*,-1,4,9
Cc1ccc(NC(=O)CN(C)Cc2cccs2)cc1Cl,3,-1,13,3,5,3
Oc1ccc(CNc2ccccc2)c2cccnc12,2,4,4,26*,12,-3
Cn1c(NCCN2CCOCC2)nc2c1c(=O)n(Cc1cccc(Cl)c1)c(=O)n2C,3,28*,5,-1,3,6
Cc1ccc(NS(=O)(=O)c2ccc3[nH]c(=O)sc3c2)cc1,5,22,29*,-4,-1,5
O=C(N/N=C/c1cccnc1)c1cc2c(ccc3ccccc32)o1,-9,-2,0,4,-7,-22
Cc1ccc(-c2nn3c(C)nnc3c3ccccc23)cc1S(=O)(=O)NC(C)c1ccccc1 (stereo not drawn),-1,26*,4,4,-10,20
CSc1ccc(C2C(C#N)=C(N)Oc3c2ccc(=O)c2c(C)oc(C)c32)cc1 (stereo not drawn),-9,2,31*,3,24,-7
Clc1ccc(-n2cccc2CN2CCc3c([nH]c4ccccc34)C2c2ccccn2)nc1 (stereo not drawn),-2,6,4,13,-1,-3
CNC(=O)COC(=O)/C=C/c1ccco1,2,-4,5,6,0,3
O=C(NCC(c1cccs1)N1CCOCC1)C1CCN(S(=O)(=O)c2ccccc2C(F)(F)F)CC1 (stereo not drawn),4,-1,-6,-3,-2,0
N#CC(=C=[N-])C1=C(C#N)C(c2ccccc2F)C([n+]2ccccc2)C(O)(C2CC2)N1 (stereo not drawn),16,-1,30*,5,2,2
C/C(=N\NC(=O)CC(C)C)c1ccc(Cl)c(Cl)c1,3,4,-3,0,-1,-6
CC1CCc2c(sc(NC(=O)c3ccc(Cn4cc([N+](=O)[O-])cn4)o3)c2C#N)C1 (stereo not drawn),3,15,31*,0,13,1
CCOc1ccccc1N1CCN(C(=O)c2ccc(S(=O)(=O)Nc3ccccc3)cc2)CC1,x,-1,27*,12,-6,11
COc1cc(C(c2c(C)[nH][nH]c2=O)c2c(C)[nH][nH]c2=O)ccc1OCc1ccc([N+](=O)[O-])cc1,-4,26*,11,8,1,7
CCOC(=O)c1c(-c2ccc(OC)cc2)oc2ccc(O)cc12,7,0,31*,-7,-2,-2
O=C(NC(Cc1c[nH]c2ccccc12)C(=O)O)/C(=C\c1ccc2c(c1)OCO2)NC(=O)c1ccccc1 (stereo not drawn),-1,0,-6,6,6,-2
COc1cc(NC(=O)CSc2ncnc3sc4c(c23)CCCC4)c(C(=O)O)cc1OC,0,6,26*,10,21,-1
CCC1Nc2ncnc(N3CCc4ccccc4C3)c2N(Cc2ccc(Cl)cc2)C1=O (stereo not drawn),x,26*,6,-7,2,x
